A selection: hits, their analogues and other compounds. The true share with any hit is near 5.3%.
Tau fluor cs: counter-screen for tau fibril formation inhibitors. tau K18 P301L Alexa594 fluorescence, heparin fibrillization. Potency, µM (series often up to 57.7 µM). 0.93% of 280,000 active. AID 1463; note: nearly all actives have a fitted effect of over 55% in size
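Human tau K18 P301L (15 uM unlabeled, 0.24 uM Alexa 594-labeled) in 100 mM sodium acetate pH 7 with 20 uM heparin, 6 hr at 37 C. ThT 30 uM added, 1 hr ambient; Alexa 594 FP and total fluorescence read at 555/632 nm.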
Sfp PPTase inh: inhibitors of Bacillus subtilis Sfp phosphopantetheinyl transferase; Potency, µM, usual class: inhibitors; Biochemical Sfp PPTase activity, qHTS; 3.5% of 310,000 active;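 note: the enzyme is Sfp with the accession as filed and its product quenches rhodamine fluorescence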
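With Hepes-Na pH 7.6 buffer containing 10 mM MgCl2, Sfp (15 nM) modified BHQ-2-YbbR (12.5 uM) using rhodamine-CoA (5 uM). Two reads 30 minutes apart at 525/598 nm yielded each well's rate.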
Coupling enz: coupling enzyme interference in Giardia aldolase counter-screen; coupling enzyme system counterscreen, AmpLite Red fluorescence; activity change, negative = inhibition, % at 58.2 µM, hits read low; 0.67% of 290,000 active; AID 2472; in the data active = activity change below about -30%
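Counterscreen of the coupled detection system alone, without aldolase: glyceraldehyde-3-phosphate coupling enzymes plus AmpLite Red readout. Compounds at 57.5 uM final, 10 min RT preincubation, 20 min RT reaction, fluorescence 525/598 nm.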
KDM4E inh: blocks human JMJD2E demethylase activity; JMJD2E catalytic domain, FDH-coupled NADH fluorescence (FDH is formaldehyde dehydrogenase); Potency, µM (series often up to 57.1 µM), hits mostly inhibitors; 1.6% of 230,000 active; AID 2147; active = well fitted inhibition curve with a large enough effect, not every such curve was filed as active; inconclusive = small, poorly fitted or top-dose-only effect, or another doubt; inactive = no such curve, though single readings can be large or run the other way; note: nearly all actives have a fitted effect of over 50% in size
Target sequence (B2RXH2 1-337 limits assumed): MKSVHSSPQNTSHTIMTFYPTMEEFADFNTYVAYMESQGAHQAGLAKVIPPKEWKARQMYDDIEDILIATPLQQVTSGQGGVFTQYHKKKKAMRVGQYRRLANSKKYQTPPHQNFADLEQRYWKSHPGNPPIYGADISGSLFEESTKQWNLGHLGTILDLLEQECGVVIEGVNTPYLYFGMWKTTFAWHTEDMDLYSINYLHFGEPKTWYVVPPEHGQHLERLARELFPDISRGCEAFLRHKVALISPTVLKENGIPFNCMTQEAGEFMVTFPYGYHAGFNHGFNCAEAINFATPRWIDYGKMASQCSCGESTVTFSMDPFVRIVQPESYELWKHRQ
Tau fibril FP: blocks human tau fibril formation measured by polarization; P10636; K18 P301L tau heparin fibrillization, Alexa594 FP, 6 h; Potency, µM (doses to about 57.7 µM), hits mostly inhibitors; 0.39% of 280,000 active; AID 1468; note: nearly all actives have a fitted effect of over 55% in size
Target sequence (P10636 561-689 P618L limits assumed): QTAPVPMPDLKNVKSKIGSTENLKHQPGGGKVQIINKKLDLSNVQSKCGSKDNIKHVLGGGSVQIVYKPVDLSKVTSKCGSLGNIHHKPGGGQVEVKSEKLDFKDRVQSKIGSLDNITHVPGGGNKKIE
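FP of Alexa 594-tau after heparin (20 uM) induction. Substrate: human K18 P301L, 15 uM unlabeled, 0.24 uM labeled. Buffer 100 mM sodium acetate pH 7. 6 hr, 37 C.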
Tau fibril ThT: inhibitors of human tau fibril formation, thioflavin T binding. 2.1% of 270,000 active. Potency, µM (titrated, usually from 57.4 µM), usual class: inhibitors. recombinant tau K18 P301L, heparin-induced fibrillization, ThT fluorescence. P10636. AID 1460; note: nearly all actives have a fitted effect of over 55% in size
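Using a mix of unlabeled (15 uM) and Alexa 594-labeled (0.24 uM) tau K18 P301L, heparin-triggered fibrillization over 6 hr at 37 C was scored by ThT fluorescence.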
A number is an active result; . = inactive; ? = inconclusive; / = no result shown; ! = repeats disagree; [ ] = another dose, or the depositor's remark. Unless noted, calls come from the whole dose curve; as a rule, active = well fitted curve in the direction sought with a large enough effect; inconclusive = small, poorly fitted or top-dose-only effect, or another doubt; inactive = no such curve, though single readings can be large; an effect the other way counts as inactive or inconclusive.

SMILES	Tau fluor cs	Sfp PPTase inh	Coupling enz	KDM4E inh	Tau fibril FP	Tau fibril ThT
CCCCC/C=C\C/C=C\C/C=C\C/C=C\CCCC(=O)N[C@H](C)CO	.	22.4µM!	.	.	.	.
Cc1ccc(Sc2ccc(C=C3C(=O)N(C)C(=O)N(C)C3=O)o2)cc1	.	8.9µM	.	.	.	?
Cc1ccccc1-n1c(O)c(/C=N/NC(=O)c2ccncc2)c(=O)[nH]c1=O	.	.	.	?	.	.
CCOc1ccc(N2C(=O)/C(=C\c3cccs3)C(=O)NC2=S)cc1	.	12.6µM	.	.	?	?
COc1cc(/C=C/c2nc3ccccc3c(=O)n2-c2ccccc2O)ccc1O	/	.	.	/	/	/
CCOc1ccc(CCNC(=O)c2cc3c(-c4ccc(OC)c(OC)c4)nn(C)c3s2)cc1OCC	?	/	/	/	.	.
Cc1cc(C)c(-n2c(O)c(/C=N/NC(=O)c3ccncc3)c(=O)[nH]c2=O)c(C)c1	.	.	.	14.1µM	.	?
COc1cccc(CN2CCNCC2)c1OC	/	.	.	/	/	/
COC[C@H]1OC(=O)c2coc3c2[C@@]1(C)C1=C(C3=O)[C@H]2CCC(=O)[C@@]2(C)C[C@H]1OC(C)=O	?	?	.	11.2µM	28.2µM	14.1µM
CCCCCCNC(=O)N[C@@H](Cc1ccc(O)cc1)C(=O)NCCC[C@H]1CN2C(=NC[C@H]2C)N1CC1CCC1	.	.	.	.	.	.
CCCC[N+]12C3CC(C(CC)[C@H]1O)[C@@H]1C(O)C4(C[C@@H]12)c1ccccc1N(C)C34 (stereo not given in full)	.	.	.	.	.	.
CCOc1ccc(NC(=O)CSc2oc(-c3ccccc3)nc2S(=O)(=O)c2ccc(Cl)cc2)cc1	?	/	/	/	.	.
C[C@@H]1O[C@H](O[C@H]2C[C@@H](O)[C@@]3(CO)[C@H]4[C@@H](O)C[C@]5(C)[C@@H](C6=CC(=O)OC6)CC[C@]5(O)[C@H]4CC[C@]3(O)C2)[C@@H](O)[C@H](O)[C@@H]1O	/	.	.	.	/	/
CC(O)C(C)OC(=O)[C@@H]1C[C@@H]2c3cccc4c3c(cn4C(C)C)C[C@H]2N(C)C1 (stereo not given in full)	.	?	/	?	.	.
CC(=O)N1CC[N+](C)(C)CC1	.	.	.	11.2µM	.	.
COC[C@H]1OC(=O)c2coc3c2[C@@]1(C)C1=C(C3=O)C2CCC(=O)[C@@]2(C)C[C@H]1OC(C)=O (stereo not given in full)	?	?	.	.	?	17.8µM!
COc1ccc(N2C(=O)/C(=C/c3ccc(OC)c(OC)c3)C(=O)NC2=S)cc1	/	.	.	/	/	/
COc1ccccc1NC(=O)c1oc2ccccc2c1NC(=O)c1ccccc1C(F)(F)F	?	/	/	/	?	.
NCCCP(=O)(O)CC1CCCCC1	.	.	.	.	.	.
CN1C(=O)CCS(=O)(=O)[C@H]1c1ccc(Cl)cc1	.	.	.	.	.	.
CC(=O)Nc1ccc(N(C(=O)Cn2nnc3ccccc32)C(C(=O)NC2CCCC2)c2ccc(O)c(O)c2)cc1 (stereo not given)	.	.	.	7.9µM	.	.
CCCCCCCCCCCCCCCC[N+](C)(C)C	.	45µM!	.	.	?	?
CCc1nnc(NC(=O)CSc2ccc(-c3ccco3)nn2)s1	.	28.2µM	.	?	.	?
CCc1ccccc1N1C(=O)/C(=C/c2ccc(N3CCN(C)CC3)o2)C(=O)NC1=S	.	.	.	.	.	?
COc1ccc(OC)c(C(O)C(C)N)c1 (stereo not given)	.	.	.	.	.	.
SMILES	Tau fluor cs	Sfp PPTase inh	Coupling enz	KDM4E inh	Tau fibril FP	Tau fibril ThT
CC(C)CN1CC[C@@]2(CCCN(C(=O)Oc3ccccc3)C2)C1	/	.	.	/	/	/
O=C1C2CCN(CC2)[C@@H]1Cc1ccc2ccccc2c1O	.	?	-42.8	.	.	.
COc1cc(/C=N/NP(=S)(c2ccccc2)c2ccccc2)ccc1O	14.1µM[quencher]	.	.	.	.	?
Cc1cc(OCC(=O)OC(C)(C)C)c2c3c(c(=O)oc2c1)CCC3	.	.	.	4.5µM	.	.
CON(C)C(=O)Nc1ccc(Br)cc1	/	.	.	/	/	/
O=C(Nc1ccc(Br)cc1)c1cc(Br)cc(Br)c1O	?	.	.	/	.	13µM
CCc1ccc(-n2c(O)c(/C=N/NC(=O)c3ccncc3)c(=O)[nH]c2=O)cc1	.	.	.	11.2µM	?	.
COc1cccc(N2C(=O)CC(=O)NC2=O)c1	.	.	.	.	.	?
COc1ccccc1CN1CCN(Cc2ccc(Cl)cc2)CC1	.	79µM	.	20µM	.	.
C=CCc1c(C)[nH]c(=S)c(C#N)c1C	.	10µM	.	?	.	?
Oc1ccc(/C=N/NP(=S)(c2ccccc2)c2ccccc2)cc1	12.6µM[quencher]	?	.	.	?	?
C=C(C)[C@]12C[C@@H](C)[C@@]34OC(Cc5ccccc5)(O[C@@H]1[C@@H]3C=C(COC(=O)Cc1cc(I)c(O)c(OC)c1)C[C@]1(O)C(=O)C(C)=C[C@@H]41)O2	?	.	.	/	.	?
CC(C)(C)c1ccc(C(=O)Nc2ccc3nc(SCC(=O)N4CCCC4)sc3c2)cc1	?	/	/	/	.	?
OCCCc1ccc(O)c(O)c1	.	50µM	.	?	.	?
OC[C@H]1O[C@@H](n2cnc3cc(Cl)c(Cl)cc32)[C@H](O)[C@H]1O	.	.	.	/	.	.
COc1ccc(/C=C2\C(=O)NC(=O)N(CCC3=CCCCC3)C2=O)c(OC)c1	.	56µM	.	.	.	.
C[N+](C)(C)CCCl	/	.	.	/	/	/
CON(C)C(=O)Nc1ccc(Br)c(Cl)c1	/	.	.	/	/	/
O=C1C=CC(=O)c2c1ccc1c2ccc2ccccc21	/	3.55µM	.	.	/	/
CN1CCc2cc3c(c4c2C1Cc1ccccc1-4)OCO3 (stereo not given)	/	.	-35	/	/	/
COc1cccc(N2C(=O)NC(=O)/C(=C/c3ccc4c5c(cccc35)CC4)C2=O)c1	.	56.2µM	.	.	?	?
COc1ccc(-n2c(C)cc(C(=O)C[N+]34CCN(CC3)CC4)c2C)cc1	.	.	.	22.4µM	.	.
CSc1nc(N)c(N=Nc2ccc([As](=O)(O)O)cc2)c(=O)[nH]1	?	2.8µM	.	.	.	20µM
CCCCn1c(O)c(/C=N/NC(=O)c2ccncc2)c(=O)[nH]c1=O	.	.	.	8.91µM	.	.
Cc1cc(/C=C2\C(=O)NC(=O)N(c3ccc(Cl)cc3)C2=O)c(C)n1C	.	.	.	.	.	?
CCN1C[C@@]2(COC)CCC(OC)[C@]34C5C[C@]6(O)[C@@H](OC)C[C@](OC(C)=O)(C([C@H](OC)C23)[C@H]14)C5[C@H]6OC(=O)c1ccc(OC)cc1 (stereo not given in full)	/	.	.	/	/	/

Source: PubChem BioAssay (National Center for Advancing Translational Sciences (NCATS))
